In PubChem BioAssay (NCATS):
Inconclusive results are not listed. A number with no mark means an inactive call. Active and inactive are the calls of the source. Calls follow the shape of the dose curve; as a rule, active = well fitted curve in the direction sought with a large enough effect; inconclusive = small, poorly fitted or top-dose-only effect, or another doubt; inactive = no such curve, though single readings can be large; an effect the other way counts as inactive or inconclusive.

target: Calcium and integrin-binding protein 1 (Homo sapiens) (UniProt Q99828); test: Validation qHTS for Identification of Calcium Integrin Binding protein 1 (CIB1) Competitor (AID 1508618); conditions: CIB1-GST / FITC-alphaIIb peptide fluorescence polarization; series mostly up to 114 µM; activity change, negative = inhibition: at the top concentration
Sequence (Q99828 whole entry, looked up): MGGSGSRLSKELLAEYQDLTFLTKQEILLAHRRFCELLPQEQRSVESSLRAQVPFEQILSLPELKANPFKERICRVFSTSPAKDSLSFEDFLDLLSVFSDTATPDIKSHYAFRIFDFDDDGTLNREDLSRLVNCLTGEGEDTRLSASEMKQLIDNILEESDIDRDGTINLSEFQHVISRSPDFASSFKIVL
Outline: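 CIB1-GST (1 uM final) in 5 mM HEPES pH 7.4, 125 mM NaCl, 5 mM CaCl2, 0.01% Tween20 was preincubated 15 min at room temperature with compound (up to 114 uM), then FITC-alphaIIb peptide (100 nM) added for 15 min; fluorescence polarization read.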
% is scaled to controls: 0 for no effect and ±100 for the full control effect.

SMILES	activity change, negative = inhibition [%]
CCSC(=N)N	-6.08
NC(N)=N[C@@H](CCC(=O)O)C(=O)O	8.86
CN(C)CCCc1cc(C(=O)Nc2ccc(-c3ccncc3)cc2)ccc1O	12.7
Cc1nc2n(c(=O)c1CCN1CCC(c3noc4cc(F)ccc34)CC1)CCCC2O (stereo unspecified)	-6.14
N[C@H](C(=O)O)c1cc(O)cc(O)c1	0.315
CC(C)[C@@H]1CC[C@@H](C)C[C@@H]1P(=O)(c1ccccc1)c1ccccc1	2.69
N[C@H](C(=O)O)[C@H](O)C(=O)O	-1.11
NCCS(=O)O	5.45
COc1cc([C@@H]2c3cc4c(cc3[C@H](O)C3COC(=O)[C@@H]32)OCO4)cc(OC)c1OC (stereo partly specified)	6.78
CNC(=O)c1cc2c(cn1)[nH]c1ccccc12	6.14
Nc1ncnc2c1ncn2C1CCCO1 (stereo unspecified)	6.29
Nc1ncnc2c1ncn2C1CCCC1	8.83
OC1(c2ccc(Cl)cc2)CCN(Cc2c[nH]c3ccccc23)CC1	3.62
NC1CONC1=O (stereo unspecified)	10
Nn1nnc2ccccc21	7.23
N=C(N)SCCN	7.12
Cn1cc(C(=O)OCC2CCN(CCNS(C)(=O)=O)CC2)c2ccccc21	5.95
CC(C)NC[C@H](O)COc1ccc(CC(N)=O)cc1	5.82
O=c1cc(-c2ccccc2)[nH]c2nc(Cl)ccc12	21

SMILES	activity change, negative = inhibition [%]
CN[C@H](CC(=O)O)C(=O)O	5.18
c1ccc(CN2CCC3(CCCc4ccccc43)CC2)cc1	5.87
CCCn1c(=O)c(C)cn2nc(N)nc12	6.77
COc1cc(C(O)C(=O)O)ccc1O (stereo unspecified)	2.96
CC1CNCCN1S(=O)(=O)c1cccc2cnccc12 (stereo unspecified)	2.97
C=CC[C@H](N)C(=O)O	5.68
[Li+]	7.75
CCC1(O)CC2CN(CCc3c([nH]c4ccccc34)[C@@](C(=O)OC)(c3cc4c(cc3OC)N(C=O)C3[C@]45CCN4CC=C[C@@](CC)([C@@H](OC(C)=O)[C@]3(O)C(=O)OC)[C@H]45)C2)C1 (stereo partly specified)	11.8
CSC(N)=NCCC[C@H](N)C(=O)O	6.76
CCCCOc1cc(CC2CNC(=O)N2)ccc1OC (stereo unspecified)	5.42
COc1cc(CC(=O)O)ccc1O	2.1
CCCOC(=O)c1c(-c2ccccc2)nc(CC)c(C(=O)SCC)c1CCC	3.63
CN(C)CCC(c1ccc(Br)cc1)c1ccccn1 (stereo unspecified)	-1.11
CC(N)(C(=O)O)c1ccc(C(=O)O)cc1 (stereo unspecified)	6.25
S=C(S)N1CCCC1	2.09
CCCCCC(O)CCCC(=O)O (stereo unspecified)	8.28
CCCCCCCCCC[Si](C)(C)CCC(=O)NC(Cc1ccc(C)cc1)c1ccccc1 (stereo unspecified)	6.81
CN1CC(O)C(O)C(O)C1CO (stereo unspecified)	8.56
Cn1ccnc1	1.57

test system: not listed separately; test: Primary qHTS for small molecule stabilizers of the endoplasmic reticulum resident proteome: Secreted ER Calcium Modulated Protein (SERCaMP) assay (AID 1508630); conditions: SH-SY5Y GLuc-SERCaMP (Gaussia luciferase released on ER calcium loss) secretion, thapsigargin, luminescence; series mostly up to 38.4 µM; activity change, negative = inhibition: at the top concentration
Outline: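 The SH-SY5Y reporter protocol was run at 3 concentrations up to 38.3 uM (primary) or 11 concentrations (follow-up): 16 h compound, 100 nM thapsigargin for 4 h, then extracellular luciferase luminescence.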

SMILES	activity change, negative = inhibition [%]	Potency
CCSC(=N)N	-26.3	–
NC(N)=N[C@@H](CCC(=O)O)C(=O)O	-29.2	–
CN(C)CCCc1cc(C(=O)Nc2ccc(-c3ccncc3)cc2)ccc1O	–	inactive
Cc1nc2n(c(=O)c1CCN1CCC(c3noc4cc(F)ccc34)CC1)CCCC2O (stereo unspecified)	6.53	–
N[C@H](C(=O)O)c1cc(O)cc(O)c1	–	inactive
CC(C)[C@@H]1CC[C@@H](C)C[C@@H]1P(=O)(c1ccccc1)c1ccccc1	-21.6	–
N[C@H](C(=O)O)[C@H](O)C(=O)O	–	inactive
NCCS(=O)O	-18.4	–
COc1cc([C@@H]2c3cc4c(cc3[C@H](O)C3COC(=O)[C@@H]32)OCO4)cc(OC)c1OC (stereo partly specified)	62.9	–
CNC(=O)c1cc2c(cn1)[nH]c1ccccc12	–	inactive
Nc1ncnc2c1ncn2C1CCCO1 (stereo unspecified)	–	inactive
Nc1ncnc2c1ncn2C1CCCC1	-13.9	–
OC1(c2ccc(Cl)cc2)CCN(Cc2c[nH]c3ccccc23)CC1	–	inactive
NC1CONC1=O (stereo unspecified)	-18	–
Nn1nnc2ccccc21	-27.6	–
N=C(N)SCCN	-26	–
Cn1cc(C(=O)OCC2CCN(CCNS(C)(=O)=O)CC2)c2ccccc21	-26.1	–
CC(C)NC[C@H](O)COc1ccc(CC(N)=O)cc1	–	inactive
O=c1cc(-c2ccccc2)[nH]c2nc(Cl)ccc12	5.17	–

SMILES	activity change, negative = inhibition [%]	Potency
CN[C@H](CC(=O)O)C(=O)O	-10.7	–
c1ccc(CN2CCC3(CCCc4ccccc43)CC2)cc1	14.5	–
CCCn1c(=O)c(C)cn2nc(N)nc12	-29.2	–
COc1cc(C(O)C(=O)O)ccc1O (stereo unspecified)	–	inactive
CC1CNCCN1S(=O)(=O)c1cccc2cnccc12 (stereo unspecified)	103	–
C=CC[C@H](N)C(=O)O	-29.5	–
[Li+]	3.99	–
CCC1(O)CC2CN(CCc3c([nH]c4ccccc34)[C@@](C(=O)OC)(c3cc4c(cc3OC)N(C=O)C3[C@]45CCN4CC=C[C@@](CC)([C@@H](OC(C)=O)[C@]3(O)C(=O)OC)[C@H]45)C2)C1 (stereo partly specified)	70.2	–
CSC(N)=NCCC[C@H](N)C(=O)O	1.68	–
CCCCOc1cc(CC2CNC(=O)N2)ccc1OC (stereo unspecified)	–	inactive
COc1cc(CC(=O)O)ccc1O	–	inactive
CCCOC(=O)c1c(-c2ccccc2)nc(CC)c(C(=O)SCC)c1CCC	4.92	–
CN(C)CCC(c1ccc(Br)cc1)c1ccccn1 (stereo unspecified)	-8.43	–
CC(N)(C(=O)O)c1ccc(C(=O)O)cc1 (stereo unspecified)	–	inactive
S=C(S)N1CCCC1	–	inactive
CCCCCC(O)CCCC(=O)O (stereo unspecified)	–	inactive
CCCCCCCCCC[Si](C)(C)CCC(=O)NC(Cc1ccc(C)cc1)c1ccccc1 (stereo unspecified)	-13.9	–
CN1CC(O)C(O)C(O)C1CO (stereo unspecified)	-13.8	–
Cn1ccnc1	-16.5	–
